Experimental data from PubChem BioAssay (EPA / NIEHS).
Calls of active or inactive are those of the source. The calls were made as follows: active = hit-call score of the fitted dose curve at least 0.9, where 1 is the maximum; inactive = score below 0.9.

Assays:
[1] = ATG_PXRE_CIS: Attagene CIS-FACTORIAL HepG2 Assay for human Pregnane X Receptor Element (PXRE) (AID 2282957); details: HepG2 Attagene CIS-FACTORIAL PXRE reporter, mRNA; actives raise or lower the signal
Procedure, shortened: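 Bidirectional activity, baselined to DMSO, derived from reporter mRNA fluorescence (RT-PCR plus capillary electrophoresis) in HepG2 cells bearing cis-promoter reporter units, 24 h exposure.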

[2] = ATG_PPRE_CIS: Attagene CIS-FACTORIAL HepG2 Assay for human Peroxisome Proliferator-activated Response Element (PPRE) (AID 2282958); details: HepG2 PPRE cis-element reporter, Attagene transcription factor profiling; actives raise or lower the signal
Procedure, shortened: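 Endogenous PPRE-driven transcription is measured in HepG2 cells carrying transfected multi-reporter constructs. Reporter transcripts are quantified by RT-PCR, HpaI digestion and capillary electrophoresis 24 h after dosing. DMSO baseline, bidirectional fit.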

[3] = ATG_RORE_CIS: Attagene CIS-FACTORIAL HepG2 Assay for human RAR-related Orphan Receptor Element (RORE) (AID 2282959); details: HepG2 Attagene cis-factorial RORE reporter, mRNA; actives raise or lower the signal
Procedure, shortened: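 RORE reporter transcripts reflecting endogenous factor activity were read after 24 h compound exposure of transfected HepG2 cells, using reverse transcription, PCR, fluorescent labelling and capillary electrophoresis sizing. Gain or loss fitted against DMSO.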

[4] = ATG_Sox_CIS: Attagene CIS-FACTORIAL HepG2 Assay for human SRY-box transcription factor (SOX) (AID 2282960); details: HepG2 Attagene cis-factorial SOX reporter, mRNA; actives raise or lower the signal
Procedure, shortened: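 Reporter transcripts, measured by RT-PCR and capillary electrophoresis of labelled fragments, report endogenous SOX transcription factor activity. Transiently transfected human HepG2 cells receive chemical for 24 h; changes in either direction are fitted relative to DMSO.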

[5] = target: Transcription factor Sp1 (Homo sapiens) (UniProt P08047); assay: ATG_Sp1_CIS: Attagene CIS-FACTORIAL HepG2 Assay for human Specificity Protein 1 (Sp1) (AID 2282961); details: HepG2 Sp1 cis-reporter transcription, actives raise or lower the signal
Sequence of Transcription factor Sp1 (Homo sapiens) (P08047 whole entry, looked up): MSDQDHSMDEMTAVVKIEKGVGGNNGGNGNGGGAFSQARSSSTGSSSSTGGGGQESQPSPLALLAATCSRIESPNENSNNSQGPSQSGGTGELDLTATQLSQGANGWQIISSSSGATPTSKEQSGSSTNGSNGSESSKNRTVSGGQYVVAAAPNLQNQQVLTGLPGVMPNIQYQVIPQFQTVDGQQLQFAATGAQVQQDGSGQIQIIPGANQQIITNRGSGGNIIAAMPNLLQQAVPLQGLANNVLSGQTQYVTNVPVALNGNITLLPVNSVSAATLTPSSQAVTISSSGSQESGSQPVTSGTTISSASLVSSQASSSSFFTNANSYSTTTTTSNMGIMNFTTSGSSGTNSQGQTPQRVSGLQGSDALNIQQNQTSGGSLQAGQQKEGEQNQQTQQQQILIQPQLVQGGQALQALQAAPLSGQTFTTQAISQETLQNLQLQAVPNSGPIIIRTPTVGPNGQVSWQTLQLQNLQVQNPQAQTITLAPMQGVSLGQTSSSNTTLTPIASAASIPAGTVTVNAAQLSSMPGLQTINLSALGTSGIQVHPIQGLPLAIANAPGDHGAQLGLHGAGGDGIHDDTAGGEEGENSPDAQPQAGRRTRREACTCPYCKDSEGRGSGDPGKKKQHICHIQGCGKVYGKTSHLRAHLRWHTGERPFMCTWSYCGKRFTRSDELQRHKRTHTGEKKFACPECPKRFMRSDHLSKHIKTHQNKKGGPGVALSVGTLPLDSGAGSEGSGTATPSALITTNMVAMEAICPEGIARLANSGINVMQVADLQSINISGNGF
Procedure, shortened: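 Read-out is reporter transcript level, measured by RT-PCR and fluorescent capillary electrophoresis after 24 h chemical treatment. System: transiently transfected HepG2 cells reporting endogenous transcription factor activity; gain or loss fitted against DMSO baseline.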

[6] = ATG_SREBP_CIS: Attagene CIS-FACTORIAL HepG2 Assay for human Sterol Regulatory Element Binding (SREBP) (AID 2282962); details: HepG2 Attagene cis-factorial SREBP reporter, mRNA; actives raise or lower the signal
Procedure, shortened: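 Endogenous SREBP activity read as cis-element-driven reporter transcript in transiently transfected HepG2, 24 h post-dosing; quantified via RT-PCR plus capillary electrophoresis of fluorescent fragments. Gain or loss of signal fitted relative to DMSO baseline.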

[7] = target: Signal transducer and activator of transcription 3 (Homo sapiens) (UniProt P40763); assay: ATG_STAT3_CIS: Attagene CIS-FACTORIAL HepG2 Assay for human Signal Transducer and Activator of Transcription 3 (STAT3) (AID 2282963); details: HepG2, Attagene cis-factorial STAT3 reporter transcription; actives raise or lower the signal
Sequence of Signal transducer and activator of transcription 3 (Homo sapiens) (P40763 whole entry, looked up): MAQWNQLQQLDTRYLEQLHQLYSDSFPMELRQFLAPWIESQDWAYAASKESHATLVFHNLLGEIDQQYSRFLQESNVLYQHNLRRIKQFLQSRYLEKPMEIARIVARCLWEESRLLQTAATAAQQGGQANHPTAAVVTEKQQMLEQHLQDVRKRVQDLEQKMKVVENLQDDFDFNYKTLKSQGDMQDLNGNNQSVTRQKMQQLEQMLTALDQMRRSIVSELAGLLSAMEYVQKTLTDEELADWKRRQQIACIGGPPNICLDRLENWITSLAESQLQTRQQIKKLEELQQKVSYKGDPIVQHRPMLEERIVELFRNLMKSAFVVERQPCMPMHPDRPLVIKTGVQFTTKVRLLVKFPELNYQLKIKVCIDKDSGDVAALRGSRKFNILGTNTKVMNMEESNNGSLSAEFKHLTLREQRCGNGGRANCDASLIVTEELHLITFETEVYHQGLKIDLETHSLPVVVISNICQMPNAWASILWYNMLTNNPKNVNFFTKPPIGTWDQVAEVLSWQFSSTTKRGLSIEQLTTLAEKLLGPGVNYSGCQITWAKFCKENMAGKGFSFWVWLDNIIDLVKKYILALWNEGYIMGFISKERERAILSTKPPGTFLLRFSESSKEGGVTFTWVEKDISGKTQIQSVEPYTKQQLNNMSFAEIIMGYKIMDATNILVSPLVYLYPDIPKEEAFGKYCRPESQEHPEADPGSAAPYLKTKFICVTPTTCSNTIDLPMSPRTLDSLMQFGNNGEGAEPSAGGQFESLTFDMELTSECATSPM
Procedure, shortened: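 Cis-factorial format: endogenous transcription factors in HepG2 drive transfected reporter units. After 24 h treatment, reporter RNA was reverse-transcribed, amplified, FAM-labelled and HpaI-digested before CE analysis; activity scored in both directions against DMSO.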

[8] = ATG_TA_CIS: Attagene CIS-FACTORIAL HepG2 Assay for human TA Basal Promoter (AID 2282964); details: HepG2 Attagene CIS-factorial TA basal promoter reporter; actives raise or lower the signal
Procedure, shortened: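 Transfected HepG2, 24 h compound exposure; RNA → RT-PCR → FAM primer extension → HpaI cut → CE fluorescence. Gain/loss-of-signal fitted against DMSO negative control. Background-control readout.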

[9] = ATG_TCF_b_cat_CIS: Attagene CIS-FACTORIAL HepG2 Assay for human T-Cell-Factor with beta-catenin (TCF/b-cat) (AID 2282965); details: HepG2 TCF/beta-catenin cis-reporter transcription, actives raise or lower the signal
Procedure, shortened: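 Endogenous TCF/LEF activity read as reporter transcript level via RT-PCR and capillary electrophoresis fluorescence in transfected HepG2, 24 h exposure; gain or loss of signal fitted against DMSO controls.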

[10] = ATG_TAL_CIS: Attagene CIS-FACTORIAL HepG2 Assay for human TAL Basal Promoter (AID 2282966); details: HepG2 Attagene cis-factorial TAL promoter reporter; actives raise or lower the signal;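 also: background control endpoint measuring basal TAL promoter reporter mRNA not a specific factor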
Procedure, shortened: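 Human hepatoma HepG2 cells, transfected with promoter-regulated reporter units, were treated 24 h. Reporter transcript levels, measured through RT-PCR and capillary electrophoresis, were fitted for gain or loss relative to DMSO.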

Measured: AC50

O=C1Cc2ccccc2N1c1c(Cl)cccc1Cl
active: [1] 0.484 µM
inactive: [2] | [3] | [4] | [5] | [6] | [7] | [8] | [9] | [10]

Nc1cc(Cl)c(-c2cc(Cl)c(N)cc2Cl)cc1Cl
inactive: [2] | [3] | [7] | [8] | [9] | [10]
active: [1] 2.97 µM | [4] 10.5 µM | [5] 15.9 µM | [6] 6.9 µM

Cc1cccc2c1ccc1ccccc12
active: [1] 27.4 µM
inactive: [2] | [3] | [4] | [5] | [6] | [7] | [8] | [9] | [10]

O=C1C=CC(=O)N1c1cccc(N2C(=O)C=CC2=O)c1
inactive: [1] | [2] | [3] | [4] | [5] | [6] | [7] | [9] | [10]

CC(C)(C)c1ccc(CCC=O)cc1
active: [1] 22.3 µM | [9] 162 µM
inactive: [2] | [3] | [4] | [5] | [6] | [7] | [10]

O=C1OC(=O)c2cc(-c3ccc4c(c3)C(=O)OC4=O)ccc21
inactive: [1] | [2] | [3] | [4] | [5] | [6] | [7] | [9] | [10]

CC1CNCC(C)O1 (stereo not given)
inactive: [1] | [2] | [3] | [4] | [5] | [6] | [7] | [8] | [9] | [10]

COc1ccccc1NC(=O)c1cc2ccccc2cc1O
active: [1] 1.63 µM | [4] 100 µM | [5] 27.7 µM | [6] 55.5 µM | [9] 123 µM
inactive: [2] | [3] | [7] | [8] | [10]

CC(C)CCOCCC(C)C
inactive: [1] | [2] | [3] | [4] | [5] | [6] | [7] | [9] | [10]

COC(O)c1ccccc1 (stereo not given)
inactive: [2] | [3] | [4] | [5] | [6] | [7] | [9] | [10]
active: [1] 75.1 µM

CCN(CCC#N)c1ccccc1
inactive: [2] | [3] | [4] | [5] | [6] | [7] | [9] | [10]
active: [1] 39.6 µM

C=CCOCC(CO)(CO)CO
inactive: [2] | [3] | [4] | [5] | [6] | [7] | [8] | [9] | [10]
active: [1] 25.3 µM

NCc1cccc(CN)c1
inactive: [1] | [2] | [3] | [4] | [5] | [7] | [9] | [10]

Cc1ccccc1OCC(=O)O
inactive: [1] | [2] | [3] | [4] | [5] | [8] | [9] | [10]

NS(=O)(=O)O
inactive: [1] | [2] | [4] | [5] | [6] | [7] | [8] | [9] | [10]

CN(Cc1cnc2nc(N)nc(N)c2n1)c1ccc(C(=O)N[C@@H](CCC(=O)O)C(=O)O)cc1
inactive: [3] | [4] | [5] | [6] | [8] | [9] | [10]
active: [1] 58.9 µM

C=CC(=O)OCCN(CC)CC
active: [1] 66.9 µM
inactive: [2] | [3] | [4] | [5] | [7] | [9] | [10]

CC1CCC(CO)CC1 (stereo not given)
inactive: [1] | [3] | [4] | [5] | [6] | [7] | [9] | [10]

CCCCCCCCCCCCCC[n+]1ccccc1
active: [1] 11.1 µM | [8] 8.99 µM
inactive: [2] | [3] | [4] | [5] | [7] | [9] | [10]

Brc1cc(Br)c(Oc2c(Br)cc(Br)c(Br)c2Br)cc1Br
inactive: [1] | [2] | [3] | [4] | [5] | [7] | [9] | [10]
